# Experimental data published in PubChem BioAssay (NCATS).
# Values joined by “and” are separate entries in the source; they are usually repeats but may differ in a detail not shown here. Equal values may be shown once. Records with an inconclusive call do not appear. A call without a number means that no potency is given here. A number with no mark means an inactive call. Active and inactive are the calls of the source. The call rests on the fitted dose curve; in most records, active means well fitted curve in the direction sought with a large enough effect; inconclusive means small, poorly fitted or top-dose-only effect, or another doubt; inactive means no such curve, though single readings can be large; an effect the other way counts as inactive or inconclusive.
# Legend:
# MKL-1 = experiment: qHTS assay to identify novel small-molecules to repurpose for Merkel cell carcinoma treatment (AID 1296009); conditions: MCC and control cell lines, CellTiter-Glo viability, 72 h; series mostly up to 46 µM; further: nearly all actives have a fitted effect of over 60% in size; further: potency means the concentration at half of the fitted maximal effect
# How it was run: (§1)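 Cell viability measured by CellTiter-Glo following 72 hr compound treatment at 37 degree celsius, with NPC and MIPE libraries tested in 8- and 11-point concentration series.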
# MKL-2 = experiment: as above; conditions: MCC and control cell lines, CellTiter-Glo viability, 72 h; series mostly up to 46 µM
# How it was run: as §1
# UISO = experiment: as above; conditions: MCC and control cell lines, CellTiter-Glo viability, 72 h; series mostly up to 46 µM
# How it was run: as §1
# WaGa = experiment: as above; conditions: MCC and control cell lines, CellTiter-Glo viability, 72 h; series mostly up to 46 µM
# How it was run: as §1
# NIH3T3 = experiment: as above; conditions: MCC and control cell lines, CellTiter-Glo viability, 72 h; at 44.8 µM (top of the series) unless noted
# How it was run: as §1
# C33A = experiment: Primary qHTS to identify gynecologic anti-cancer compounds using libraries of approved drugs and bioactive compounds (AID 1345084); conditions: Gynecologic cancer cell panel viability, ATPlite luminescence, 48 h; series mostly up to 57.5 µM; further: nearly all actives have a fitted effect of over 55% in size; further: potency means the concentration at half of the fitted maximal effect
# How it was run: (§2)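 Cell viability after 48 h drug treatment, ATPlite luminescence readout; five doses.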
# CASKI = experiment: as above; conditions: Gynecologic cancer cell panel viability, ATPlite luminescence, 48 h; series mostly up to 57.5 µM
# How it was run: as §2
# Es-2 = experiment: as above; conditions: Gynecologic cancer cell panel viability, ATPlite luminescence, 48 h; series mostly up to 57.5 µM
# How it was run: as §2
# HeLa = experiment: as above; conditions: Gynecologic cancer cell panel viability, ATPlite luminescence, 48 h; series mostly up to 57.5 µM
# How it was run: as §2
# Hek293T = experiment: as above; conditions: Gynecologic cancer cell panel viability, ATPlite luminescence, 48 h, control line for the selectivity index; series mostly up to 57.5 µM
# How it was run: as §2
# JEG-3 = experiment: as above; conditions: Gynecologic cancer cell panel viability, ATPlite luminescence, 48 h; series mostly up to 57.5 µM
# How it was run: as §2
# OV90 = experiment: as above; conditions: Gynecologic cancer cell panel viability, ATPlite luminescence, 48 h; series mostly up to 57.5 µM
# How it was run: as §2
# PA-1 = experiment: as above; conditions: Gynecologic cancer cell panel viability, ATPlite luminescence, 48 h; series mostly up to 57.5 µM
# How it was run: as §2
# SKOV3 = experiment: as above; conditions: Gynecologic cancer cell panel viability, ATPlite luminescence, 48 h; series mostly up to 57.5 µM
# How it was run: as §2
# Tov-21-G = experiment: as above; conditions: Gynecologic cancer cell panel viability, ATPlite luminescence, 48 h; series mostly up to 57.5 µM
# How it was run: as §2
# Tov112D = experiment: as above; conditions: Gynecologic cancer cell panel viability, ATPlite luminescence, 48 h; series mostly up to 57.5 µM
# How it was run: as §2
# [1] = Drug repurposing screens with cells derived from glioblastoma tumor samples (AID 1345199); conditions: GBM patient neurospheres viability, ATP luminescence, 48 h; further: nearly all actives have a fitted effect of over 40% in size
# How it was run: (§3)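 Primary testing used CD133+ neurospheres from four GBM patients, seven concentrations, 48 h exposure and ATP-based viability; confirmation added three slower-growing patient lines.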
# astro = experiment: as above; conditions: viability, ATP luminescence, 48 h; series mostly up to 45.9 µM
# How it was run: as §3
# [2] = qHTS assay to identify inhibitors of the type 1 interferon - major histocompatibility complex class I in skeletal muscle: Counter screen cell viability and HiBit confirmation (AID 1347412); conditions: iHSKM muscle cells + IFN-b, HiBiT or CellTiter-Glo, 24 h; for activity change, negative = inhibition: Viability, at 45.9 µM (top of the series); further: potency means the concentration at half of the fitted maximal effect; on all read-outs here: nearly all actives have a fitted effect of over 60% in size
# How it was run: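 HLA-B*08:01–HiBiT knock-in immortalized human myoblasts (C25cl48) stimulated with 4.0 ng/ml human IFN-beta and dosed with compound in a 12-point 1:3 titration (top final 46 uM). After 24 hrs at 37 C, HiBiT lytic luminescence or CellTiter Glo ATP read out.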
# [3] = at 45.9 µM (top of the series), tumour line B
# [4] = at 45.9 µM (top of the series), tumour line D
# [5] = at 46.1 µM (top of the series), tumour line C
# [6] = at 46 µM (top of the series), tumour line A
smiles,measurement,setting,value
COC1CCC(N(C(=O)C2CCC(C)CC2)c2cc(C3=CCCCC3)sc2C(=O)O)CC1 (stereo unspecified),Potency,MKL-1,inactive
same,Potency,MKL-2,inactive
same,Potency,UISO,inactive
same,Potency,WaGa,inactive
N#CC1(c2ccc(NC(=O)c3cccnc3NCc3ccncc3)cc2)CCCC1,Potency,MKL-1,inactive
same,Potency,MKL-2,inactive
same,Potency,UISO,inactive
same,Potency,WaGa,inactive
CC(C)C(C)C=CC(C)C1CCC2C3=CC=C4CC(O)CCC4(C)C3CCC21C (stereo unspecified),Potency,MKL-1,inactive
same,Potency,MKL-2,inactive
same,Potency,UISO,inactive
same,Potency,WaGa,inactive
COC(=O)[C@@H]1[C@H]2C[C@H]3c4[nH]c5ccccc5c4CCN3C[C@@H]2CC[C@@H]1O,Potency,MKL-1,inactive
same,Potency,MKL-2,inactive
same,outcome,NIH3T3,inactive
same,Potency,UISO,inactive
same,Potency,WaGa,inactive
same,Potency,C33A,inactive
same,Potency,CASKI,inactive
same,Potency,Es-2,inactive
same,Potency,HeLa,inactive
same,Potency,Hek293T,inactive
same,Potency,JEG-3,inactive
same,Potency,OV90,inactive
same,Potency,PA-1,inactive
same,Potency,SKOV3,inactive
same,Potency,Tov-21-G,inactive
same,Potency,Tov112D,inactive
same,"activity, negative = cell killing",[1]; [3],3.23%
same,"activity, negative = cell killing",[1]; [4],3.82%
same,"activity, negative = cell killing",[1]; [5],-7.31%
same,Potency,astro,inactive
Cc1ccc(/C=N/NC(=O)c2ccccc2Oc2ccccc2)o1,Potency,MKL-1,inactive
same,Potency,MKL-2,inactive
same,Potency,UISO,inactive
same,Potency,WaGa,inactive
COC(=O)N[C@H](C(=O)N1CCC[C@@H]1c1ncc(-c2ccc(-c3ccc(-c4cnc([C@@H]5CCCN5C(=O)[C@@H](NC(=O)OC)C(C)C)[nH]4)cc3)cc2)[nH]1)C(C)C,Potency,MKL-1,inactive
same,Potency,MKL-2,inactive
same,Potency,UISO,inactive
same,Potency,WaGa,inactive
O=C(Nc1c(Cl)cncc1Cl)c1ccc(OC(F)F)c(OCC2CC2)c1,Potency,MKL-1,inactive
same,Potency,MKL-2,inactive
same,Potency,UISO,inactive
same,Potency,WaGa,inactive
Cn1cc(C=C2C(=O)Nc3cccnc32)c2ccccc21,Potency,MKL-1,inactive
same,Potency,MKL-2,inactive
same,Potency,UISO,inactive
same,Potency,WaGa,inactive
CCOC(=O)O[C@]1(C(=O)OCCl)CC[C@@H]2[C@H]3CCC4=CC(=O)C=C[C@]4(C)[C@@H]3[C@@H](O)C[C@@]21C,Potency,MKL-1,inactive
same,Potency,MKL-2,inactive
same,outcome,NIH3T3,inactive
same,Potency,UISO,inactive
same,Potency,WaGa,inactive
same,"activity, negative = cell killing",[1]; [3],-4.15%
same,"activity, negative = cell killing",[1]; [4],8.73%
same,"activity, negative = cell killing",[1]; [6],-8.19%
same,"activity, negative = cell killing",[1]; [5],1.62%
same,Potency,astro,inactive
CO[C@H]1C=CC=C(C)C(=O)NC2=CC(=O)C(NCCN(C)C)=C(C[C@@H](C)C[C@H](OC)[C@@H](O)[C@@H](C)C=C(C)[C@@H]1OC(N)=O)C2=O,Potency,MKL-1,1.05 µM (active)
same,Potency,MKL-2,14.8 µM (active)
same,Potency,UISO,0.296 µM (active)
O=C(Nc1cc(Cl)cc2c1[nH]c1cnccc12)c1cccnc1,Potency,MKL-1,inactive
same,Potency,MKL-2,inactive
same,Potency,UISO,inactive
same,Potency,WaGa,inactive
CCc1ccc(C=C2SC(=S)NC2=O)cc1,Potency,MKL-1,inactive
same,Potency,MKL-2,inactive
same,Potency,UISO,inactive
same,Potency,WaGa,inactive
O=c1cc(-c2ccccc2)oc2cc(O)cc(O)c12,Potency,MKL-1,inactive
same,Potency,MKL-2,inactive
same,Potency,UISO,inactive
same,Potency,WaGa,inactive
CN(C)CCC(c1ccccc1)c1ccccn1 (stereo unspecified),Potency,MKL-1,inactive
same,Potency,MKL-2,inactive
same,outcome,NIH3T3,inactive
same,Potency,UISO,inactive
same,Potency,WaGa,inactive
same,Potency,C33A,inactive
same,Potency,CASKI,inactive
same,Potency,Es-2,inactive
same,Potency,HeLa,inactive
same,Potency,Hek293T,inactive
same,Potency,JEG-3,inactive
same,Potency,OV90,inactive
same,Potency,PA-1,inactive
same,Potency,SKOV3,inactive
same,Potency,Tov-21-G,inactive
same,Potency,Tov112D,inactive
same,"activity, negative = cell killing",[1]; [3],-6.99%
same,"activity, negative = cell killing",[1]; [4],-4.75%
same,"activity, negative = cell killing",[1]; [6],-22.4%
same,"activity, negative = cell killing",[1]; [5],-14.6%
same,Potency,astro,inactive
OC[C@@H](O)[C@H](O)[C@H](O)[C@@H](O)CO,Potency,MKL-1,inactive
same,Potency,MKL-2,inactive
same,outcome,NIH3T3,inactive
same,Potency,UISO,inactive
same,Potency,WaGa,inactive
same,Potency,C33A,inactive
same,Potency,CASKI,inactive
same,Potency,Es-2,inactive
same,Potency,HeLa,inactive
same,Potency,Hek293T,inactive
same,Potency,JEG-3,inactive
same,Potency,OV90,inactive
same,Potency,PA-1,inactive
same,Potency,SKOV3,inactive
same,Potency,Tov-21-G,inactive
same,Potency,Tov112D,inactive
same,"activity, negative = cell killing",[1]; [3],0.357% and -12%
same,"activity, negative = cell killing",[1]; [4],-2.85% and -9.13%
same,"activity, negative = cell killing",[1]; [6],-13.7% and -24.1%
same,"activity, negative = cell killing",[1]; [5],-4.39% and -14.9%
same,Potency,astro,inactive
Cc1ccc(Nc2cc(-c3cccc(N4C(=O)c5ccccc5C4=O)c3)ncn2)cc1NS(C)(=O)=O,Potency,MKL-1,inactive
same,Potency,MKL-2,inactive
same,outcome,NIH3T3,inactive
same,Potency,UISO,inactive
same,Potency,WaGa,inactive
same,Potency,C33A,inactive
same,Potency,CASKI,inactive
same,Potency,Es-2,inactive
same,Potency,HeLa,inactive
same,Potency,OV90,inactive
same,Potency,SKOV3,inactive
same,Potency,Tov-21-G,inactive
same,Potency,Tov112D,inactive
CC(C)(C)C(=O)Oc1ccc2c(c1)nc(NC(=O)c1cccc([N+](=O)[O-])c1)n2CCCO,Potency,MKL-1,inactive
same,Potency,MKL-2,inactive
same,outcome,NIH3T3,inactive
same,Potency,WaGa,inactive
same,"activity change, negative = inhibition",[2],-3.08%
C[C@]12CC[C@@H]3c4ccc(O)cc4C[C@@H](CCCCCCCCCS(=O)CCCC(F)(F)C(F)(F)F)[C@H]3[C@H]1CC[C@H]2O (stereo partly specified),Potency,MKL-1,inactive
same,Potency,MKL-2,inactive
same,outcome,NIH3T3,inactive
same,Potency,WaGa,inactive
O=C1NC(=O)C(=Cc2ccc(-c3ccc(F)cc3)o2)S1,Potency,MKL-1,inactive
same,Potency,MKL-2,inactive
same,Potency,UISO,inactive
same,Potency,WaGa,inactive
O=C(O)c1ccccc1C(=O)Nc1ccc(-c2ccccc2)cc1,Potency,MKL-1,inactive
same,Potency,MKL-2,inactive
same,outcome,NIH3T3,inactive
same,Potency,UISO,inactive
same,Potency,WaGa,inactive
same,Potency,C33A,inactive
same,Potency,SKOV3,25.1 µM (active)
same,Potency,[2]; HiBiT,14 µM (active)
same,"activity change, negative = inhibition",[2],-4.23%
CC1(C)CCC[C@@]2(C)[C@@H]1CC[C@@]1(C)OC(=O)C[C@H]21,Potency,MKL-1,inactive
same,Potency,MKL-2,inactive
same,Potency,UISO,inactive
same,Potency,WaGa,inactive
O=c1cc(N2CCOCC2)oc2c(-c3cccc4c3sc3ccccc34)cccc12,Potency,MKL-1,inactive
same,Potency,MKL-2,inactive
same,Potency,UISO,inactive
same,Potency,WaGa,inactive
CC(C)n1cnc2c(NCCCCCCNC(=O)OC(C)(C)C)nc(NCCO)nc21,Potency,MKL-1,inactive
same,Potency,MKL-2,inactive
same,Potency,UISO,inactive
CC(C)C(=O)Oc1ccc(CO)cc1[C@H](CCN(C(C)C)C(C)C)c1ccccc1,Potency,MKL-1,inactive
same,Potency,MKL-2,inactive
same,outcome,NIH3T3,inactive
same,Potency,UISO,inactive
same,Potency,WaGa,inactive
same,Potency,CASKI,inactive
same,Potency,Es-2,inactive
same,Potency,HeLa,inactive
same,Potency,Hek293T,inactive
same,Potency,JEG-3,inactive
same,Potency,OV90,inactive
same,Potency,PA-1,inactive
same,Potency,SKOV3,inactive
same,Potency,Tov-21-G,inactive
same,Potency,Tov112D,inactive
